About 7,900 targets were measured; listed, in parts, are those with a hit and a random draw of the rest. About 0.6% of all pairs of compound and target were hits. Values without a mark were called inactive.
Assays:
Experiment in all cases: log2 fold change, soluble protein after heating vs DMSO (PISA); higher = thermal stabilisation; K562 cells, 10 uM, 30 min; active = over 0.2 and 3.5 SD of the protein, either way, in both replicates (recomputed)
[1] = compound: COC1=CC=C(C=C1)CN2C=CC3=C2C=C(C=C3)C(=O)NO
How it was run: (§1)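 K562 cells (2×10^6 cells/mL) were treated with 10 μM compound for 30 min, and aliquots were heated for 3 min over 48°C-58°C. Pooled aliquots were extracted in PBS with 0.5% NP-40 at 4°C, and the supernatant after 21,000xg for 90 min was measured by TMTpro 16plex LC-MS/MS with channel sums equalised. Reported thermal stability, relative to control samples and from duplicates, is a log2 fold change.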

filanesib = compound: CON(C)C(=O)N1N=C(c2cc(F)ccc2F)S[C@@]1(CCCN)c1ccccc1 [filanesib]
How it was run: as §1

zotarolimus = compound: CO[C@H]1C[C@@H]2CC[C@@H](C)[C@@](O)(O2)C(=O)C(=O)N2CCCC[C@H]2C(=O)O[C@H]([C@H](C)C[C@@H]2CC[C@H](n3cnnn3)[C@H](OC)C2)CC(=O)[C@H](C)/C=C(\C)[C@@H](O)[C@@H](OC)C(=O)[C@H](C)C[C@H](C)/C=C/C=C/C=C/1C [zotarolimus]
How it was run: as §1

idasanutlin = compound: COc1cc(C(=O)O)ccc1NC(=O)[C@@H]1N[C@@H](CC(C)(C)C)[C@](C#N)(c2ccc(Cl)cc2F)[C@H]1c1cccc(Cl)c1F [idasanutlin]
How it was run: as §1

alisertib = compound: COc1cc(Nc2ncc3c(n2)-c2ccc(Cl)cc2C(c2c(F)cccc2OC)=NC3)ccc1C(=O)O [alisertib]
How it was run: as §1

[2] = compound: COc1cc2nc(-c3cc(F)ccc3O)nc(N[C@@H]3CNC[C@H]3C(C)(C)O)c2cc1OC
How it was run: as §1

gefitinib = compound: COc1cc2ncnc(Nc3ccc(F)c(Cl)c3)c2cc1OCCCN1CCOCC1 [gefitinib]
How it was run: as §1

[3] = compound: COc1cccc2cc(-c3nc([C@H]4CC[C@H](C(=O)O)CC4)n4ncnc(N)c34)[nH]c12
How it was run: as §1

lapatinib = compound: CS(=O)(=O)CCNCc1ccc(-c2ccc3ncnc(Nc4ccc(OCc5cccc(F)c5)c(Cl)c4)c3c2)o1 [lapatinib]
How it was run: as §1

pictilisib = compound: CS(=O)(=O)N1CCN(Cc2cc3nc(-c4cccc5[nH]ncc45)nc(N4CCOCC4)c3s2)CC1 [pictilisib]
How it was run: as §1

UniProt Q96LJ7, sequence (Q96LJ7 whole entry, looked up): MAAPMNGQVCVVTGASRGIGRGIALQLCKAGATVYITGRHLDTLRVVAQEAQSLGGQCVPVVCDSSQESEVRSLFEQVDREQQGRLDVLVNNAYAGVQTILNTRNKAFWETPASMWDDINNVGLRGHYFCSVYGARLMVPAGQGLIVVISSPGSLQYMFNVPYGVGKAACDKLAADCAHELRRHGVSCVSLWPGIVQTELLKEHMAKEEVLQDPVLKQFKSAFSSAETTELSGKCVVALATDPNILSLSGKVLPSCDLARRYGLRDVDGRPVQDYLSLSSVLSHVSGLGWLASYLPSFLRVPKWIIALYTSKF
UniProt Q14689, sequence (Q14689 whole entry, looked up): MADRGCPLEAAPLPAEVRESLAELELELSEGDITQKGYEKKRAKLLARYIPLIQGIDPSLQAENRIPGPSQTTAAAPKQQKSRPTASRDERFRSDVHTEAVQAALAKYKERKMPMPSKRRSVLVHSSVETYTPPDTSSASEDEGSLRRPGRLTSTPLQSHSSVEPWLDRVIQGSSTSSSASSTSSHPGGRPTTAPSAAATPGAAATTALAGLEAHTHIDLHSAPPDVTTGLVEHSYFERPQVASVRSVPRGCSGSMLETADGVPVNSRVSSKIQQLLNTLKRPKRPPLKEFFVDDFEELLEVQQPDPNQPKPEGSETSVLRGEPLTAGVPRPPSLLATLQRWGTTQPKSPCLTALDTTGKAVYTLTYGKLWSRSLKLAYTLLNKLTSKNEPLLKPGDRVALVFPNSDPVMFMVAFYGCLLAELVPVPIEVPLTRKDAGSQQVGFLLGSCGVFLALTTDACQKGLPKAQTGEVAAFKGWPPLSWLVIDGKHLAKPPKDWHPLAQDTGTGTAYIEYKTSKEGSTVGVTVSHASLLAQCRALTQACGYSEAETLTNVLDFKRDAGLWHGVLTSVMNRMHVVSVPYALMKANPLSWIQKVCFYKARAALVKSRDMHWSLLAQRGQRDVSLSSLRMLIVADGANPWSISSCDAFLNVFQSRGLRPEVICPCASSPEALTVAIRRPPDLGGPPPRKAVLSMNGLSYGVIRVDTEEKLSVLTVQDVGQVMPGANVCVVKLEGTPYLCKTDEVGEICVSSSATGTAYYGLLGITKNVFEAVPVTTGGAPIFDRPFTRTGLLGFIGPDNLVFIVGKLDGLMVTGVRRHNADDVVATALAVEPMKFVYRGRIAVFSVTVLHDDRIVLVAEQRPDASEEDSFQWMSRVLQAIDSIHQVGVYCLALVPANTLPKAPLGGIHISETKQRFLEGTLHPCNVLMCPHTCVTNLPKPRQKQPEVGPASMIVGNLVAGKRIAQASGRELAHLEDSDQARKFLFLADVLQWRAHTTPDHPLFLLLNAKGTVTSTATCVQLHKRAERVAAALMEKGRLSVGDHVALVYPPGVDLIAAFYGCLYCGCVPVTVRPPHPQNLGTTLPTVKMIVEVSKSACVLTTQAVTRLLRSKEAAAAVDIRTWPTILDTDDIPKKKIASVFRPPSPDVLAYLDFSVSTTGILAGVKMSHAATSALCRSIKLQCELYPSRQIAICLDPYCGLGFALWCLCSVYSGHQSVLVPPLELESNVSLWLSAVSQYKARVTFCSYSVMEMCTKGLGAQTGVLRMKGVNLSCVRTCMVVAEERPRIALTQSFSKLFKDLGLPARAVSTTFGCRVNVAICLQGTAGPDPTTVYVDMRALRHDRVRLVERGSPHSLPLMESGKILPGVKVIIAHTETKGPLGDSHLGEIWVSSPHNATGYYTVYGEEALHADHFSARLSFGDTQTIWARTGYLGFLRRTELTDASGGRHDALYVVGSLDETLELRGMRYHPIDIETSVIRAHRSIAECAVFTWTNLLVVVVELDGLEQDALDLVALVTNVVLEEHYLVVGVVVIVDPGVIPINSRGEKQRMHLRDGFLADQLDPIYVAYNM
UniProt P60842, sequence (P60842 whole entry, looked up): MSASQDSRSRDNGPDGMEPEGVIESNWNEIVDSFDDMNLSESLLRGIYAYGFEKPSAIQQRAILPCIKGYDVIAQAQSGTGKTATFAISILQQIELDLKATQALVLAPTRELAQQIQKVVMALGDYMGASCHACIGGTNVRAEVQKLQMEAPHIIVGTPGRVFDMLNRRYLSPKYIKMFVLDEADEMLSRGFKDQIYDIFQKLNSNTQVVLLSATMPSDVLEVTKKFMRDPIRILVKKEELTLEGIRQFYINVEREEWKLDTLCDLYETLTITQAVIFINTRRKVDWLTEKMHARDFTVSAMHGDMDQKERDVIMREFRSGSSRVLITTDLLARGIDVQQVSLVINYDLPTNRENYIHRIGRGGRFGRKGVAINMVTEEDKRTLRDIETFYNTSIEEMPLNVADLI
UniProt Q5W0V3, sequence (Q5W0V3 whole entry, looked up): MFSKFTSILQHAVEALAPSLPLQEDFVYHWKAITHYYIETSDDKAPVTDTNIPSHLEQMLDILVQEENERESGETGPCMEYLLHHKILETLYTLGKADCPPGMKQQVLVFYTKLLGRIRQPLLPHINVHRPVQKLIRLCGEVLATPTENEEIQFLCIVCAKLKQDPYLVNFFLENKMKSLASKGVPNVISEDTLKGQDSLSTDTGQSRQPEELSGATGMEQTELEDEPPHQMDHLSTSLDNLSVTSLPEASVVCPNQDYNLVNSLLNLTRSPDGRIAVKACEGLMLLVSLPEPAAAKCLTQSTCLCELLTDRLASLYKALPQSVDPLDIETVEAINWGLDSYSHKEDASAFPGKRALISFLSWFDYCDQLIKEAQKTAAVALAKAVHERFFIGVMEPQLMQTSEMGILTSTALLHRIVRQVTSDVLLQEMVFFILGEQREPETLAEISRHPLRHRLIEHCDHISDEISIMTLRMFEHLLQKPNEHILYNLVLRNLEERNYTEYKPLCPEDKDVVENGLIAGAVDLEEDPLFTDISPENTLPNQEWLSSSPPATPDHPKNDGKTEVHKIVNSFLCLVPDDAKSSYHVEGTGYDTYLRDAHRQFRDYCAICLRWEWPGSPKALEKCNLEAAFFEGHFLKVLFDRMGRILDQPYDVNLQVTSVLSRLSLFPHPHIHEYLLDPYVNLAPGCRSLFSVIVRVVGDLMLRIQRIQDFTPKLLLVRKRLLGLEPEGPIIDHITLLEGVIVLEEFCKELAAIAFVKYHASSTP
UniProt Q8IX18, sequence (Q8IX18 whole entry, looked up): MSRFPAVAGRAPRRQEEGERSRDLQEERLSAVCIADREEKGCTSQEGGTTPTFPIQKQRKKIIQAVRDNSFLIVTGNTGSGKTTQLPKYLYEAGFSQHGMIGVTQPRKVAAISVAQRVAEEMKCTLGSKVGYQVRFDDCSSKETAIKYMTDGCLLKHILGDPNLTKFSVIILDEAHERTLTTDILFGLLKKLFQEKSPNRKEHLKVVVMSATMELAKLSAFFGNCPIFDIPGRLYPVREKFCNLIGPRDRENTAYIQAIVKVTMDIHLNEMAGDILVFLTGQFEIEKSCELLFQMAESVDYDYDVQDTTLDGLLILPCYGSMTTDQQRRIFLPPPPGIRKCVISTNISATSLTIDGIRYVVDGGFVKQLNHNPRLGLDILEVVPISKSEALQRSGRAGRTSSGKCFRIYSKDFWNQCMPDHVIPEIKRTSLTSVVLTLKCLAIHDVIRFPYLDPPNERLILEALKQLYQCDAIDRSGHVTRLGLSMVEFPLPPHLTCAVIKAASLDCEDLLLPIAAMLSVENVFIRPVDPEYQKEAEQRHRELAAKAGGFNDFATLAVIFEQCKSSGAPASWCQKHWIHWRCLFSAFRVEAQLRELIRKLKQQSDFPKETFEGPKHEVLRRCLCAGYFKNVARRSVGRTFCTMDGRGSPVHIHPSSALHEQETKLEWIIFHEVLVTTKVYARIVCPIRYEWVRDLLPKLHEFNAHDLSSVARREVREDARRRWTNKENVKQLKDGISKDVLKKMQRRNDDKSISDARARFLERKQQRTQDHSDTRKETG
UniProt Q15369, sequence (Q15369 whole entry, looked up): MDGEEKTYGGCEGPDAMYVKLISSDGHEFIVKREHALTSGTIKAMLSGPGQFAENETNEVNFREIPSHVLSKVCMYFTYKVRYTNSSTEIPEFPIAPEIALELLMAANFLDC
UniProt O76075, sequence (O76075 whole entry, looked up): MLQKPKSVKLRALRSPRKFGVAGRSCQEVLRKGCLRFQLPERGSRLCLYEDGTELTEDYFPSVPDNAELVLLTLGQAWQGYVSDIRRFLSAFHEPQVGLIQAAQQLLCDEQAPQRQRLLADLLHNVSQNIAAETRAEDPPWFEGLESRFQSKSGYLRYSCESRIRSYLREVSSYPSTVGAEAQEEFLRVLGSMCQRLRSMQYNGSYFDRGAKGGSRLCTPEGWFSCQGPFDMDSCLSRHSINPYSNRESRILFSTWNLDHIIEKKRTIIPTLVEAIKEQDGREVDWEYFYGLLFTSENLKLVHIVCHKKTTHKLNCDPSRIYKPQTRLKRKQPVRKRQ
UniProt Q9H4H8, sequence (Q9H4H8 whole entry, looked up): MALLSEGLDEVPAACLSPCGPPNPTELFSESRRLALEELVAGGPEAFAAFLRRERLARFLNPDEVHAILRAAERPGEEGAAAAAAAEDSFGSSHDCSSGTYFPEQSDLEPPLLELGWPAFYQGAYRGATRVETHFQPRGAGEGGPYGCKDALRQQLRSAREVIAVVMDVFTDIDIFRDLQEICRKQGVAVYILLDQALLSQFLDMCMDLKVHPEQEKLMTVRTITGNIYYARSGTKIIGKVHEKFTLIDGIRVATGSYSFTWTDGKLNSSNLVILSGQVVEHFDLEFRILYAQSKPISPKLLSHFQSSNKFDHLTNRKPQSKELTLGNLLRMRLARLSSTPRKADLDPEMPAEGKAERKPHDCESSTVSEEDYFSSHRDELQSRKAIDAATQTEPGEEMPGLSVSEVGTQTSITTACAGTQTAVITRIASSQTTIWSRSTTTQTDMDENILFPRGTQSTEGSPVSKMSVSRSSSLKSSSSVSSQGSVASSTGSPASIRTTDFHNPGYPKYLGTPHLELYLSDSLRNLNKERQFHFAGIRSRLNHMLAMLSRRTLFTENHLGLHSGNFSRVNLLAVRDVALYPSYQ
UniProt Q96GE9, sequence (Q96GE9 whole entry, looked up): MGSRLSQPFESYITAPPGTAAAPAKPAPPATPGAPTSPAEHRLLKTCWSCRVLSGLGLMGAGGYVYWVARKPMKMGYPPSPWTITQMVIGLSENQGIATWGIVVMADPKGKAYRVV

Row | Target | log2 fold change [1] | log2 fold change (filanesib) | log2 fold change (zotarolimus) | log2 fold change (idasanutlin) | log2 fold change (alisertib) | log2 fold change [2] | log2 fold change (gefitinib) | log2 fold change [3] | log2 fold change (lapatinib) | log2 fold change (pictilisib)
1 | CUX1 isoform 2 (UniProt Q13948) | -0.095 | 0.077 | -0.007 | -0.043 | 0.012 | -0.062 | -0.029 | 0.074 | 0.009 | 0.018
2 | DNAAF2 (UniProt Q9NVR5) | 0.009 | -0.012 | 0.016 | -0.033 | 0.005 | 0.015 | 0.035 | 0.062 | -0.026 | 0.232
3 | EPHX2 (UniProt P34913) | -0.019 | -0.096 | -0.017 | -0.089 | -0.053 | -0.009 | 0 | 0.055 | -0.041 | 0.062
4 | DHRS1 (UniProt Q96LJ7) | 0.159 | 0.061 | 0.448 | 0.952 (active) | -0.025 | 0.115 | 0.494 | -0.113 | 0.096 | 0.009
5 | EBNA1BP2 (UniProt Q99848) | -0.054 | 0.686 | 0.069 | 0.283 | -0.172 | -0.095 | -0.01 | -0.216 | 0.153 | -0.069
6 | FAM160B1 (UniProt Q5W0V3) | 0.026 | -0.145 | 0.004 | -0.053 | -0.096 | -0.092 | 0.047 | -0.027 | 0.009 | -0.009
7 | CTU1 (UniProt Q7Z7A3) | 0.045 | -0.193 | 0.022 | -0.037 | -0.063 | -0.061 | -0.024 | 0.025 | -0.085 | -0.005
8 | DOHH (UniProt Q9BU89) | -0.4 | -0.151 | 0.022 | -0.038 | -0.062 | -0.041 | 0.201 | 0.084 | -0.006 | -0.171
9 | CWC27 (UniProt Q6UX04) | 0.047 | -0.017 | -0.068 | 0.014 | -0.043 | 0.061 | 0.021 | -0.046 | -0.004 | -0.036
10 | F5 (UniProt P12259) | -0.032 | -0.05 | -0.051 | 0.613 (active) | -0.074 | -0.089 | 0.026 | 0.059 | 0.034 | 0.074
11 | DMAC1 (UniProt Q96GE9) | -0.121 | 0.04 | -0.04 | -0.339 | -0.174 | -0.111 | -0.074 | 0.145 | 0.053 | 0.038
12 | CTSV (UniProt O60911) | -0.006 | -0.112 | -0.011 | -0.036 | -0.042 | -0.002 | 0.056 | 0.141 | -0.064 | 0.135
13 | DFFB (UniProt O76075) | -0.016 | -0.141 | -0.093 | -0.03 | -0.004 | 0.06 | -0.054 | 0.041 | -0.015 | -0.074
14 | EIF4A1 (UniProt P60842) | 0.061 | -0.11 | -0.009 | -0.075 | -0.004 | -0.01 | 0.004 | -0.027 | 0.016 | -0.088
15 | EIF4E isoform 2 (UniProt P06730) | -0.002 | -0.038 | 0.346 (active) | -0.085 | -0.083 | 0.039 | 0.112 | 0.354 (active) | 0.039 | 0.373 (active)
16 | DHX40 (UniProt Q8IX18) | -0.025 | 0.022 | 0.008 | 0.025 | -0.146 | -0.019 | 0.31 | -0.037 | 0.039 | -0.014
17 | DBN1 isoform 3 (UniProt Q16643) | 0.012 | 0.182 | 0.074 | 0.061 | -0.023 | -0.024 | 0.05 | 0.084 | -0.041 | -0.111
18 | DNAJC1 (UniProt Q96KC8) | -0.023 | -0.138 | -0.039 | -0.064 | 0.001 | -0.17 | 0.008 | 0.022 | -0.078 | 0.017
19 | FAM83D (UniProt Q9H4H8) | -0.009 | 0.062 | 0.051 | -0.109 | -0.135 | 0.018 | 0.05 | -0.034 | 0.021 | -0.136
20 | EXOC2 (UniProt Q96KP1) | 0.015 | -0.009 | 0.021 | -0.02 | -0.011 | 0.096 | 0.107 | -0.106 | -0.037 | 0.059
21 | EMD (UniProt P50402) | -0.049 | -0.013 | 0.007 | 0.037 | -0.08 | -0.031 | -0.053 | 0.074 | -0.025 | 0.093
22 | ERLIN1 (UniProt O75477) | -0.013 | 0.031 | 0.037 | 0.128 | -0.092 | -0.075 | -0.051 | -0.14 | 0.006 | -0.107
23 | FAM118A (UniProt Q9NWS6) | 0.213 | -0.15 | 0.032 | -0.323 | 0.383 | 0.023 | 0.022 | -0.044 | 0 | 0.207
24 | ELOC (UniProt Q15369) | 0.007 | 0.04 | 0.096 | -0.009 | -0.009 | 0.033 | -0.006 | 0.011 | -0.002 | 0.105
25 | DIP2A (UniProt Q14689) | -0.097 | 0.028 | -0.018 | -0.047 | 0.357 | -0.098 | 0.008 | -0.004 | -0.047 | 0.103
26 | ECPAS (UniProt Q5VYK3) | 0.004 | -0.004 | 0.033 | -0.127 | -0.001 | 0.055 | -0.007 | -0.087 | -0.033 | 0.005
27 | FAM114A2 (UniProt Q9NRY5) | 0 | -0.131 | -0.01 | -0.036 | -0.038 | -0.093 | 0.002 | 0.035 | -0.009 | -0.02
28 | ESYT1 isoform 2 (UniProt Q9BSJ8) | 0.042 | 0.013 | 0.08 | 0.08 | -0.094 | 0.008 | 0.053 | -0.122 | 0.089 | -0.038
29 | DTWD2 (UniProt Q8NBA8) | -0.229 | 0.307 | -0.036 | -0.073 | 0.069 | -0.18 | -0.159 | 0.002 | 0.151 | -0.042
30 | DCAF16 (UniProt Q9NXF7) | 0.065 | 0.077 | 0.035 | 0.037 | -0.07 | 0.021 | 0.022 | 0 | -0.168 | 0.132
